The campaign covered roughly 320,000 compounds. About 1,300 (0.41%) were called active. Roughly 3% stayed inconclusive and do not appear here. How the calls were made is not given here. These entries were drawn from the full list. Measured potencies and affinities stand elsewhere.

This assay in a line: growth inhibition of non-replicating M. tuberculosis (AID 488890).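 Further: plate controls were DMSO cells for no effect and high antibiotic wells for full effect.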 To be noted: Mycobacterium tuberculosis non-replicating, at 25 µM, stronger effect = higher value.
As a reminder, the inhibition is the change of the read-out against control, counted positive when it falls. Consider `Cc1cccc(C(=O)NCCC(=O)Nc2ccc(C#N)cc2)c1`, for which the inhibition is -25.3%. For the molecule `Cc1cccc2nc(CSc3ccccc3C(=O)O)cn12`, the inhibition came to 24.4%. As for `Cc1cc(C)cc(NC(=O)C2CCCN(c3ncccn3)C2)c1` (stereo not drawn), the inhibition came to 0.57%.

On to `c1cc(-c2cc3cc4c(cc3cn2)OCO4)cs1`, for which the inhibition is 53.8%. Consider `O=S(=O)(CCN1CCN(c2ccccn2)CC1)c1ccc(F)cc1`, for which the inhibition was 3.07%. Turning to `O=S(=O)(c1cc(Cl)ccc1Cl)N1CCN(c2ccccn2)CC1`, the inhibition was determined as 6.68%.

On to `CC(=O)Cn1c2ccccc2n2nc(CCC(=O)O)c(=O)nc12`, for which the inhibition is -25.9%. As to `Cc1cccc(C(=O)OCC(=O)N2CCCCCC2)c1`, the inhibition came to 12%. In the case of `CC1CCN(C(=O)c2cc3ccccc3cc2O)CC1` it was 62%; in that of `O=C(COc1ccc(Cl)cc1)OCC(=O)N1CCCCCC1`, 70.8%; in that of `O=C(OCC(=O)N1CCCC1)c1ccccc1O`, 71.7%.

On to `O=C(OCC(=O)N1CCN(C(=O)COC(=O)c2ccc(O)cc2O)CC1)c1ccc(O)cc1O`, for which the inhibition is -2.13%.

Turning to `NC(=O)C1CCN(C(=O)COc2ccc(Nc3ccccc3)cc2)CC1`, the inhibition was 24.7%. In the case of `CC1CCN(C(=O)COC(=O)c2cc3ccccc3oc2=O)CC1` it was 11.8%; in that of `O=C(c1cc2ccccc2cc1O)N1CCCC1`, 5.6%; in that of `O=[N+]([O-])c1cccc(-c2csc(N/N=C/c3cccc(O)c3)n2)c1`, 4.67%. In the case of `COc1ccc(C(OC(=O)c2ccco2)C(=O)NC2CCCC2)cc1` (stereo not drawn) it was -11.4%. In the case of `CCc1ccc(C(=O)NCc2cnn(C)c2)s1` it was 6.54%. Turning to `Cc1ccc(SCC(=O)O/N=C(\N)c2cccnc2)cc1`, the inhibition is 67.7%. Take `O=C(/C=C/Nc1ccc(Oc2ccccc2Cl)cc1)c1ccco1`: the inhibition came out at 61.8%. Take `Cc1cccc(-n2ccnc2SCC(=O)Nc2nccs2)c1`: the inhibition was found to be 15.5%. For the molecule `O=C(Cc1nc2ccccc2[nH]1)c1ccc([N+](=O)[O-])cc1`, the inhibition came to 6.15%.

For `O=C(NCc1nc2ccccc2[nH]1)c1ccc([N+](=O)[O-])cc1`, the inhibition stood at 4.71%. On to `Cc1cc(C(=O)CN2C(=O)C(=O)N(Cc3ccco3)C2=O)c(C)n1CCc1ccccc1`, for which the inhibition was 54.3%.

Regarding `Cc1cccc(NC(=O)COc2ccc3oc4c(c3c2)CCCC4)n1`, the inhibition worked out at 75.9%. In the case of `Cc1ccnc(NC(=O)COc2ccc3oc4c(c3c2)CCCC4)c1`, the inhibition worked out at 76.9%. Regarding `COc1ccc(CNC(=O)Nc2ccc([N+](=O)[O-])cc2)cc1`, the inhibition is -6.85%. In the case of `O=C(NCCCn1ccnc1)c1ccc(Cl)c(S(=O)(=O)N2CCOCC2)c1`, the inhibition was 2.9%. In the case of `C/C(CC(=O)Nc1cccnc1)=N\NC(=O)C(=O)Nc1cccc(C)c1` it was 6.84%; in that of `CCOCCn1ccc2c(OCC(=O)Nc3ccccc3F)cccc2c1=O`, 4.93%; in that of `COc1cccc(OCCNC(=O)c2cccc(OC)c2)c1`, 7.64%. As to `O=C(NCCOc1ccccc1)c1cc(C(=O)NCCOc2ccccc2)cc([N+](=O)[O-])c1`, the inhibition was -6.28%. In the case of `Cc1ccc(OCCNC(=O)c2cccc(C)c2)cc1` it was 49.8%; in that of `COc1cccc(OCCNC(=O)c2ccc(C)cc2)c1`, 37.6%; in that of `CCCN(C(=O)c1ccco1)c1nnc(-c2ccccc2C)s1`, 72.7%. In the case of `COc1cc(C(=O)N[C@H](C(=O)NC2CCCCCC2)C(C)C)cc(OC)c1OC` it was 2.31%; in that of `O=C(COC(=O)c1cccnc1Cl)c1ccc2c(c1)OCCO2`, 5.13%; in that of `O=C(COC(=O)c1cc(Cl)ccc1O)Nc1ccc2c(c1)OCCO2`, 71.7%. In the case of `Cc1ccc(C(=O)OCC(=O)Nc2ccc3c(c2)OCO3)c(O)c1` it was -15.4%; in that of `O=C(COC(=O)c1cc(Br)ccc1O)Nc1ccc2c(c1)OCCO2`, 76.5%; in that of `CC1=C(C(=O)OCc2ccccc2)C(c2ccc([N+](=O)[O-])cc2)NC(=O)N1` (stereo not drawn), 8.66%.

Regarding `Cc1ccc(-n2cc3c(=O)n(C)c(=O)n(C)c3c2)cc1C`, the inhibition came to 13.7%. For `COc1cc2[nH]c(=S)nc(NCc3cccs3)c2cc1OC`, the inhibition is -37%. For the molecule `CCOC(=O)CC(=O)Nc1ccc(C)cc1`, the inhibition was found to be 60.5%. In the case of `COC(=O)c1ccc(NC(=O)NS(=O)(=O)c2ccc(C)cc2)cc1` it was 16.8%.

On to `CCOC(=O)c1ccc(S(=O)(=O)NNS(=O)(=O)c2ccc(C)cc2)cc1`, for which the inhibition was 3.23%.

As to `CCOC(=O)c1ccc(NC(=O)CCC(=O)OC)cc1`, the inhibition turned out to be 3.53%. In the case of `COC(=O)C(C)NC(=O)c1ccc(C(C)(C)C)cc1` (stereo not drawn) it was -13.9%. For the molecule `Cc1oc(-c2ccccc2F)nc1CS(=O)(=O)CC(=O)NCCCc1ccccc1`, the inhibition was -19.5%. Turning to `Cc1ccc(C(C)NC(=O)c2ccco2)cc1` (stereo not drawn), the inhibition is 71.4%. In the case of `CCC(=O)C1CCCN(C(=O)CCc2nnc(-c3ccc4c(c3)OCO4)o2)C1` (stereo not drawn) it was -3.37%. With `O=C(O)c1ccccc1N=N/C(=N/Nc1cc(S(=O)(=O)O)ccc1O)c1ccccc1`, the inhibition was -12.5%. In the case of `Oc1ccccc1N=N/C(=N/Nc1ccccc1O)c1ccccc1` it was 22.9%. On to `CC(=O)OC(C(=O)NC1CCCCC1)c1ccncc1` (stereo not drawn), for which the inhibition was -2.68%. For `CSC1=NSC2=NC(=O)/C(=C/c3coc4ccccc4c3=O)C(=N)N12`, the inhibition is -10.1%. In the case of `CSC1=NSC2=NC(=O)/C(=C\c3coc4ccccc4c3=O)C(=N)N12` it was -4.28%.

In the case of `CCOc1ccc(Nc2ccc(N3C(=O)CCC3=O)cc2[N+](=O)[O-])cc1`, the inhibition amounted to 7.14%. In the case of `Cc1sc(NC(=O)c2cccc(N3C(=O)CCC3=O)c2)nc1-c1ccccc1` it was -5.52%; in that of `CCN(CC)S(=O)(=O)c1cccc(-c2nnc(SCC(=O)NC)n2N)c1`, -7.59%. In the case of `COc1cc(NC(=O)C/C(C)=N/NC(=O)c2ccccn2)c(OC)cc1Cl` it was 69.5%. Turning to `Cc1ccc(N/C=C/C(=O)c2cccs2)cc1C`, the inhibition stood at 35.6%.

In the case of `COc1ccc(NC(=O)CCC(=O)c2cccs2)cc1Cl`, the inhibition is 1.43%. As for `Cc1ccc(NC(=O)CCC(=O)c2cccs2)cc1`, the inhibition was 8.3%. In the case of `COc1cc(NC(=O)C/C(C)=N/NC(=O)c2cccc(O)c2)c(OC)cc1Cl` it was 45.4%; in that of `COc1ccc(NC(=O)CCC(=O)c2cccs2)c(OC)c1`, -6.26%; in that of `Cc1ccc(NC(=O)COC(=O)CCC(=O)c2cccs2)cc1`, 69%. `Cc1ccc(NC(=O)COC(=O)CCC(=O)c2cccs2)cc1C`: the inhibition amounted to 59.8%. Regarding `O=C(CSc1n[nH]c(-c2ccc(S(=O)(=O)NC3CCCCC3)cc2)n1)N1CCCC1`, the inhibition is 12.1%. For `O=C(CCc1nc2ccccc2c(=O)[nH]1)NCCN1C(=O)S/C(=C\c2ccccc2Cl)C1=O`, the inhibition stood at 7.97%.

Regarding `O=c1c2ccccc2n(Cc2cccc(F)c2)c(=O)n1C1CCCC1`, the inhibition was found to be 7.83%. For `CC(C)C[C@@H](CN(N=O)[C@@H](Cc1ccccc1)CN(C)N=O)N(CCc1ccccc1)N=O`, the inhibition worked out at 1.78%. In the case of `CCOc1ccc(N2C(=O)CC(NC3CCCCNC3=O)C2=O)cc1` (stereo not drawn) it was 61.4%; in that of `Cc1ccccc1NC(=O)Nc1ccccn1`, 1.67%; in that of `COc1ccc(-c2cc(C(F)(F)F)nc(-n3ccnc3C)n2)cc1`, 31%.

As to `O=C(COC(=O)CNS(=O)(=O)c1ccc(Br)cc1Cl)NC1CC1`, the inhibition was -8.59%. Regarding `O=C(Nc1ccc(Cl)cc1)c1cccs1`, the inhibition worked out at 76.6%. In the case of `Cc1ccc(NC(=O)CCC(=O)c2cccs2)cc1F` it was 14.5%; in that of `O=C(CCC(=O)c1cccs1)NCc1ccc(Cl)cc1`, 3.45%. In the case of `Cc1ccc(NC(=O)Cc2cccs2)cc1Cl` it was 13.4%; in that of `O=c1c2ccccc2ncn1CCCSc1ccc(Cl)cc1`, 72.5%.

In the case of `O=C(c1ccccc1CCc1ccccc1)N1CCCC1`, the inhibition was 7.78%. In the case of `CCC(=O)Nc1ccc(Br)cn1` it was 8.41%; in that of `CCCCC(=O)Nc1ccc(Br)cn1`, 6.83%; in that of `CCN(C(=O)COC(=O)c1cc([N+](=O)[O-])ccc1N1CCOCC1)C1CCS(=O)(=O)C1` (stereo not drawn), -18.3%. For the molecule `CC1CCc2c(nc3nc[nH]n3c2=O)C1` (stereo not drawn), the inhibition was determined as 14.7%. In the case of `Cc1nc2nc3c(c(=O)n2[nH]1)CCC3` it was -0.78%; in that of `Cc1cccc(NC(=S)NCC(c2cccnc2)N2CCOCC2)c1C` (stereo not drawn), -1.94%; in that of `CCOc1ccc(N2C(=O)CC(N(CCc3ccc(OC)c(OC)c3)C(=O)/C=C/C(=O)O)C2=O)cc1` (stereo not drawn), 16.4%.

Regarding `COc1cc(/C=C2/C(=O)NN(c3cccc(C)c3)C2=O)cc([N+](=O)[O-])c1O`, the inhibition came to 10.2%. For the molecule `COC(=O)c1ccc(N2NC(=O)/C(=C/c3ccc(OC)c(OC)c3)C2=O)cc1`, the inhibition worked out at 14.3%. In the case of `COc1cc(/C=C2/C(=O)NN(c3ccc(Cl)cc3)C2=O)cc(OC)c1O` it was 21.1%; in that of `COc1ccc(/C=C2/C(=O)N(c3ccccc3)N=C2C)cc1OC`, 1.07%. In the case of `COc1ccc(/C=C2/C(=O)N(c3ccccc3)N=C2C)cc1Br` it was 1.11%; in that of `COc1cc(/C=C2/SC(=O)NC2=O)ccc1OC(=O)c1ccco1`, -7.07%; in that of `CCOC(=O)COc1ccc(/C=C2/C(=O)NN(c3ccc(F)cc3)C2=O)cc1OC`, 79.2%. In the case of `COc1cc(/C=C2/SC(=S)N(C)C2=O)ccc1OC(=O)c1ccco1` it was 31.5%. In the case of `CC1CCCN(CCCNC(=O)c2ccc(CS(=O)(=O)c3c(Cl)cccc3Cl)o2)C1` (stereo not drawn), the inhibition turned out to be 0.97%. In the case of `C/C(=N\NC(=O)c1ccccc1NC(=O)c1ccc(Cl)cc1)c1ccncc1` it was 14.5%; in that of `Cn1nc(C(=O)N2CCN(S(=O)(=O)/C=C/c3ccccc3)CC2)c2ccccc2c1=O`, 1.67%. In the case of `CCC1C2Cn3c(nc4ccccc43)C1N(C)O2` (stereo not drawn) it was -9.29%; in that of `CC1(C)CC(=O)C(C=NCCN2CCN(C(=O)CCl)CC2)=C(O)C1`, 28.9%. For the molecule `CCOC(=O)c1sc(C)c(C(=O)NCCCN2CCOCC2)c1N`, the inhibition is -1.46%.

As for `COc1cc(CC(=O)OCC(=O)Nc2ccc(Cl)c(S(=O)(=O)N(C)C)c2)cc(OC)c1OC`, the inhibition stood at 16.7%. Turning to `Cc1ncc(CO)c(CNc2ccc(Oc3ccccc3)cc2)c1O`, the inhibition is 41.9%. In the case of `CCC1CCc2sc(C(=O)NNC(=S)NCC3CCCO3)cc2C1` (stereo not drawn) it was 23.3%. With `O=C(NCC1CCCO1)c1cc2c(s1)CCCC2` (stereo not drawn), the inhibition turned out to be 5.26%. In the case of `CCC1CCc2sc(C(=O)NCc3ccccn3)cc2C1` (stereo not drawn) it was 75.2%; in that of `CC1CCc2sc(C(=O)NNC(=O)c3ccncc3)cc2C1` (stereo not drawn), 71.2%.

On to `CCOc1ccc(NC(=O)CCC(=O)NNC(=O)COc2ccc(C)cc2)cc1`, for which the inhibition is -22.8%. In the case of `CCOC(=O)c1c(C)[nH]c(C)c1C(=O)CSc1nncs1` it was -5.38%.

`Cc1[nH]ccc(=O)c1OCC(=O)O`: the inhibition is -4.62%. In the case of `COc1ccc(S(=O)(=O)N2CCN(c3ccc4nnc(-c5ccc(F)cc5)n4n3)CC2)cc1` it was 24%; in that of `CNC[C@H]1Oc2c(NS(=O)(=O)c3ccccc3)cccc2C(=O)N([C@H](C)CO)C[C@@H]1C`, -8.41%.

(Values after PubChem BioAssay AID488890 (Southern Research Specialized Biocontainment Screening …, 2010).)
